Measured values as given in the supplement of paper PMC7411640.
Counter-ions that a name gives are not always drawn.

Tested on: MDA-MB-468
Assay: phospho-S6 immunofluorescence (DAPI-normalised), per-plate z-score; higher = higher phospho-S6 signal (less pathway suppression)
Conditions: 24 h
Method: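 GPCR-targeted compound library (MedChemExpress HY-L006) tested on MDA-MB-468 PTEN-null TNBC cells in 384-well plates at 0.1, 1 or 10 uM, combined with vehicle, GDC0941 450 nM or lapatinib 1 uM, for 24 h. Phospho-S6 (S240/244) immunofluorescence normalised to DAPI and expressed as a per-plate z-score; values are the mean of biological triplicates.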

| Structure (SMILES) | phospho-S6 immunofluorescence (z-score) (co-treatment: GDC0941 450 nM) | phospho-S6 immunofluorescence (z-score) (co-treatment: lapatinib 1 uM) | phospho-S6 immunofluorescence (z-score) (co-treatment: vehicle) |
| --- | --- | --- | --- |
| CC(C)(Cc1nc(-c2ccc(O)cn2)no1)C(=O)NC1=C(C(=O)O)CCCC1 (compound 10 µM) | 0.73 | 0.37 | 1.12 |
| CCCCCCn1c(O)c(N=NC(=O)c2ccccc2)c2ccccc21 (compound 10 µM) | -2.97 | -0.75 | 0.59 |
| COc1ccc(/C=C/C(=O)Nc2ccccc2C(=O)O)cc1OC [Tranilast (trans-)] (compound 10 µM) | 0.32 | -0.26 | 0.65 |
| CN(C)C(=O)C(CCN1CCC(O)(c2ccc(Cl)cc2)CC1)(c1ccccc1)c1ccccc1 [Loperamide (hydrochloride)] (compound 10 µM) | -1.31 | -3.22 | -0.37 |
| COc1ccc(NS(=O)(=O)c2sc3ccc(Cl)cc3c2C)cc1N1CCNCC1 (compound 10 µM) | 0.28 | -1 | 0.35 |
| Clc1ccc(Cn2c(CN3CCCC3)nc3ccccc32)cc1 [Clemizole (hydrochloride)] (compound 10 µM) | -3.06 | 0.26 | -1.37 |
| CCCCc1nc(C)c(CC(=S)N(C)C)c(=O)n1Cc1ccc(-c2ccccc2-c2nnn[nH]2)cc1 [Fimasartan] (compound 10 µM) | 0.34 | 1.66 | -0.04 |
| CCN1CCC[C@H]1CNC(=O)c1cc(S(N)(=O)=O)ccc1OC [Levosulpiride] (compound 10 µM) | 0.22 | 0.89 | -0.63 |
| CCCC(=O)Nc1ccc(OCC(O)CNC(C)C)c(C(C)=O)c1 (configuration not stated) [Acebutolol (hydrochloride)] (compound 10 µM) | 1.02 | 0.15 | -0.08 |
| O=C1CCC(c2ccccc2)(C2CCN(Cc3ccccc3)CC2)C(=O)N1 (configuration not stated) [Benzetimide (hydrochloride)] (compound 10 µM) | 0.5 | -0.15 | 0.11 |
| CCOC(=O)c1ccc(-n2cc(Cc3cnc(OCC)nc3)c(=O)nc2SCc2ccc(F)cc2)cc1 (compound 10 µM) | -3.26 | -3.79 | -4.85 |
| c1ccc2c(CC3=NCCN3)cccc2c1 [Naphazoline (hydrochloride)] (compound 10 µM) | -0.78 | 0.03 | 0.05 |
| CC1(C)O[C@@H]2C[C@H]3[C@@H]4C[C@H](F)C5=CC(=O)C=C[C@]5(C)[C@@]4(F)[C@@H](O)C[C@]3(C)[C@]2(C(=O)CO)O1 [Fluocinolone (Acetonide)] (compound 10 µM) | -0.92 | 0.83 | -0.53 |
| COc1cc2nc(C3CC3)nc(N3CCN(c4ccccc4OC)CC3)c2cc1OC (compound 10 µM) | -1.77 | -0.08 | 0.05 |
| O=C(O[C@H]1CN2CCC1CC2)N1CCc2ccccc2[C@@H]1c1ccccc1 [Solifenacin (Succinate)] (compound 10 µM) | 1.65 | 1.13 | -0.65 |
| COc1cc2c(cc1OC)CC(=O)N(CCCN(C)C[C@H]1Cc3cc(OC)c(OC)cc31)CC2 [Ivabradine (hydrochloride)] (compound 10 µM) | -0.44 | -0.13 | -0.38 |
| CN(C)CC/C=C1/c2ccccc2Sc2ccc(Cl)cc21 [Chlorprothixene] (compound 10 µM) | 0.1 | -3.66 | 0.41 |
| N=C(N)NCCC[C@@H](NC(=O)[C@@H]1CCCN1C(=O)[C@@H]1CSSCCC(=O)N[C@@H](Cc2ccc(O)cc2)C(=O)N[C@@H](Cc2ccccc2)C(=O)N[C@@H](CCC(N)=O)C(=O)N[C@@H](CC(N)=O)C(=O)N1)C(=O)NCC(N)=O [Desmopressin (Acetate)] (compound 10 µM) | 0.16 | -0.21 | -0.41 |
| CN(C)N(C)C(=O)[C@@]1(Cc2ccccc2)CCCN(C(=O)[C@@H](Cc2c[nH]c3ccccc23)NC(=O)C(C)(C)N)C1 [Anamorelin] (compound 10 µM) | -0.16 | -2.31 | 0.4 |
| C[C@H](NC(=O)c1c(C(F)F)nn(C)c1Oc1cccc(C(F)(F)F)c1)c1ccc(C(=O)O)cc1 (compound 10 µM) | 0.32 | 0.46 | -0.56 |
| CC(=O)OCC(=O)NCCCOc1cccc(CN2CCCCC2)c1 [Roxatidine (Acetate Hydrochloride)] (compound 10 µM) | 0.24 | 0.32 | 0.91 |
| COc1cc(NC(=O)c2ccccn2)ccc1Cl (compound 10 µM) | -0.65 | -0.21 | 0.28 |
| CC(C)c1noc(N2CCC(COc3ccc(-c4ccc(S(C)(=O)=O)cc4)nc3)CC2)n1 (compound 10 µM) | -2.9 | -4.91 | -6.22 |
| CC(C)C[C@H](NC(=O)[C@@H](COC(C)(C)C)NC(=O)[C@H](Cc1ccc(O)cc1)NC(=O)[C@H](CO)NC(=O)[C@H](Cc1c[nH]c2ccccc12)NC(=O)[C@H](Cc1cnc[nH]1)NC(=O)[C@@H]1CCC(=O)N1)C(=O)N[C@@H](CCCNC(=N)N)C(=O)N1CCC[C@H]1C(=O)NNC(N)=O [Goserelin (acetate)] (compound 10 µM) | -1.26 | 0.37 | 0.21 |
